Measured values published in PubChem BioAssay (NCATS).
Inconclusive results are not listed. Entries that show only a call come without a potency. Active and inactive are the calls of the source. Unless noted, the call rests on the fitted dose curve; in most records, active means well fitted curve in the direction sought with a large enough effect; inconclusive means small, poorly fitted or top-dose-only effect, or another doubt; inactive means no such curve, though single readings can be large; an effect the other way counts as inactive or inconclusive.

How the values were obtained:
[1] = P-glycoprotein substrates identified in KB-8-5-11 adenocarcinoma cell line, qHTS therapeutic library screen (AID 1346987); further: nearly all actives have a fitted effect of over 65% in size
Outline: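 Steps: plate 500 KB-8-5-11 cells/well in DMEM + 10% FCS (colchicine removed); pin compounds in dose-response; incubate 72 h, 37 degree C, 5% CO2; add CellTiter-Glo, 5 min; read luminescence.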

[2] = Natriuretic polypeptide receptor (hNpr1) antagonism - Pilot counterscreen GloSensor control cell line (AID 1347045; calls by dose curve; further: series mostly up to about 38 µM)
Outline: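 Luminescence was read before and 20 min after adding 50 uM SNP, which stimulates soluble guanylyl cyclase. The HEK293 cells expressing the GloSensor cGMP sensor had been preloaded with 2% reagent for 2 h and treated with compound.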

[3] = target: Atrial natriuretic peptide receptor 1 (Homo sapiens) (UniProt P16066); assay: Natriuretic polypeptide receptor (hNpr1) antagonism - Pilot screen (AID 1347049; calls by dose curve;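 further: agonist-evoked cGMP luminescence read 20 min after hNppA addition; series mostly up to about 58 µM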)
Outline: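 Readout is cGMP-driven firefly luciferase luminescence in HEK293 cells carrying hNpr1 and a PDE5-domain GloSensor, read before and 20 min after 0.1 nM hNppA stimulation. Cells had 2% substrate reagent for 2 h and test compound for 30 min.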

[4] = target: Atrial natriuretic peptide receptor 2 (Homo sapiens) (UniProt P20594); assay: Natriuretic polypeptide receptor (hNpr2) antagonism - Pilot subtype selectivity assay (AID 1347050; calls by dose curve)
Outline: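 Pilot selectivity screen against hNpr2: HEK293 cGMP-sensor cells are treated with LOPAC1280 compounds, then with hNppC peptide at 1 nM final. The cGMP-driven luminescence change over 20 min at room temperature is the read-out.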

[5] = NS1 protein of Zika virus - qHTS assay to identify small molecule inhibitors in human HEK 293 cells (AID 1347053); further: series mostly up to about 46 µM; nearly all actives have a fitted effect of over 55% in size
Outline: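 HEK 293 cells pretreated with compound for 1 h, then infected with ZIKV MR766 (MOI 0.5) for 24 h at 37 C. NS1 detected by TR-FRET with two anti-NS1 antibodies; normalized to uninfected (0%) and infected (100%) wells.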

[6] = target: T1, Tyrosine-protein phosphatase non-receptor type substrate 1 (Homo sapiens) + Leukocyte surface antigen CD47 (Homo sapiens) (UniProt P78324+Q08722); assay: CD47-SIRPalpha protein protein interaction - LANCE assay qHTS validation (AID 1347057; active means well fitted curve in the direction sought with a large enough effect in the signal ratio, with a control signal flat, not every such curve was filed as active; the % refers to the signal ratio; further: series mostly up to about 38 µM)
Outline: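 First, His-tagged CD47 and Eu-labelled anti-His antibody met the compound for 30 min; next, site-specifically biotinylated SIRPalpha was added for 30 min; finally streptavidin-APC was added before reading the TR-FRET ratio.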

[7] = target: T1, Tyrosine-protein phosphatase non-receptor type substrate 1 (Homo sapiens) + Leukocyte surface antigen CD47 (Homo sapiens); assay: CD47-SIRPalpha protein protein interaction - HTRF assay qHTS validation (AID 1347058; active means well fitted curve in the direction sought with a large enough effect in the signal ratio, not every such curve was filed as active; the % refers to the signal ratio;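 further: recombinant soluble extracellular CD47 with His tag and biotinylated SIRPalpha domains; series mostly up to about 38 µM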)
Outline: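 TR-FRET read (Ch1/Ch2 ratio) of soluble extracellular CD47 and Avi-biotinylated SIRPalpha domains in PBS pH 7.4 with 0.05% IGEPAL; 7-point compound titration. Sequential 30 min room-temperature steps; non-biotinylated SIRPalpha as control inhibitor.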

[8] = target: T1, Tyrosine-protein phosphatase non-receptor type substrate 1 (Homo sapiens) + Leukocyte surface antigen CD47 (Homo sapiens); assay: CD47-SIRPalpha protein protein interaction - Alpha assay qHTS validation (AID 1347059);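 further: bead proximity luminescence from CD47 binding SIRPalpha after compound preincubation with SIRPalpha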
Outline: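 Binding is measured by AlphaScreen proximity: Ni-NTA acceptor beads capture His-CD47, streptavidin donor beads capture biotin-SIRPalpha. Each of three additions (SIRPalpha with compound, CD47, beads) incubates 30 min at room temperature protected from light.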

[9] = target: Parathyroid hormone/parathyroid hormone-related peptide receptor (Homo sapiens) (UniProt Q03431); assay: qHTS for PTHR1 Agonists: Optimization Screen against the NCGC LOPAC library (AID 1347079);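 further: GloSensor cAMP luminescence in HEK-293 GP2 cells expressing human PTHR1 with IBMX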
Outline: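 Agonist readout: GloSensor cAMP luminescence, read after 15 min at room temperature. HEK-293-derived GP2 line carries PTHR1; compounds tested as a titration for 1 hr at 37C in presence of IBMX. M-PTH (1-15) served as control.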

[10] = qHTS of pediatric cancer cell lines to identify multiple opportunities for drug repurposing: Primary screen for TC32 cells (AID 1347089); further: nearly all actives have a fitted effect of over 60% in size
Outline: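 In the primary qHTS, MIPE compounds were tested at 11 concentrations (0.78 nM to 46 µM) and NPC compounds at 8 (0.59 nM to 46 µM) on TC32 cells for 48 h. CellTiter-Glo luminescence gave viability.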

[11] = qHTS of pediatric cancer cell lines to identify multiple opportunities for drug repurposing: Primary screen for DAOY cells (AID 1347090); further: series mostly up to about 46 µM; nearly all actives have a fitted effect of over 55% in size
Outline: (§1)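 Cell viability, CellTiter-Glo luminescence; 500-1,000 cells/well, 8- or 11-point titration, 48 h compound exposure at 37 degrees C, 5% CO2. Controls: DMSO neutral, bortezomib 2.3 µM final as positive.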

[12] = qHTS of pediatric cancer cell lines to identify multiple opportunities for drug repurposing: Primary screen for A673 cells (AID 1347092); further: nearly all actives have a fitted effect of over 45% in size; further: potency means the concentration at half of the fitted maximal effect
Outline: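 48 h compound exposure, A673, 500-1,000 cells/well, 37 degrees C/5% CO2. MIPE: 11-point, 0.78 nM-46 µM; NPC: 8-point, 0.59 nM-46 µM (final). Readout CellTiter-Glo luminescence after 15 min RT.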

[13] = qHTS of pediatric cancer cell lines to identify multiple opportunities for drug repurposing: Primary screen for SK-N-MC cells (AID 1347093); further: potency means the concentration at half of the fitted maximal effect
Outline: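 Metabolically active cells were quantified by ATP-dependent luminescence (CellTiter-Glo, 15 min at room temperature) following 48 h treatment. Cells had been plated at 500-1,000 per well and settled for 5 h beforehand.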

[14] = qHTS of pediatric cancer cell lines to identify multiple opportunities for drug repurposing: Primary screen for BT-37 cells (AID 1347094); further: series mostly up to about 57 µM
Outline: (§2)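 Phenotypic viability qHTS, 48 h compound exposure, CellTiter-Glo luminescence read-out; multi-concentration dosing so that potency and efficacy derive directly from the primary screen's curves.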

[15] = qHTS of pediatric cancer cell lines to identify multiple opportunities for drug repurposing: Primary screen for NB-EBc1 cells (AID 1347095)
Outline: as §2

[16] = qHTS of pediatric cancer cell lines to identify multiple opportunities for drug repurposing: Primary screen for U-2 OS cells (AID 1347096); further: nearly all actives have a fitted effect of over 50% in size
Outline: (§3)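 Cells (500-1,000/well) rested 5 h, then received compounds for 48 h; metabolically active cells were measured by CellTiter-Glo luminescence. Final concentrations spanned up to 46 µM (MIPE, 11-point) or 0.59 nM-46 µM (NPC, 8-point) in primary screens, 11-point in follow-ups.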

[17] = qHTS of pediatric cancer cell lines to identify multiple opportunities for drug repurposing: Primary screen for Saos-2 cells (AID 1347097); further: nearly all actives have a fitted effect of over 40% in size
Outline: as §2

[18] = qHTS of pediatric cancer cell lines to identify multiple opportunities for drug repurposing: Primary screen for SK-N-SH cells (AID 1347098); further: nearly all actives have a fitted effect of over 65% in size
Outline: as §3

[19] = qHTS of pediatric cancer cell lines to identify multiple opportunities for drug repurposing: Primary screen for NB1643 cells (AID 1347099); further: nearly all actives have a fitted effect of over 50% in size
Outline: as §2

[20] = qHTS of pediatric cancer cell lines to identify multiple opportunities for drug repurposing: Primary screen for SJ-GBM2 cells (AID 1347091)
Outline: as §1

T1 sequence (P78324 whole entry, looked up): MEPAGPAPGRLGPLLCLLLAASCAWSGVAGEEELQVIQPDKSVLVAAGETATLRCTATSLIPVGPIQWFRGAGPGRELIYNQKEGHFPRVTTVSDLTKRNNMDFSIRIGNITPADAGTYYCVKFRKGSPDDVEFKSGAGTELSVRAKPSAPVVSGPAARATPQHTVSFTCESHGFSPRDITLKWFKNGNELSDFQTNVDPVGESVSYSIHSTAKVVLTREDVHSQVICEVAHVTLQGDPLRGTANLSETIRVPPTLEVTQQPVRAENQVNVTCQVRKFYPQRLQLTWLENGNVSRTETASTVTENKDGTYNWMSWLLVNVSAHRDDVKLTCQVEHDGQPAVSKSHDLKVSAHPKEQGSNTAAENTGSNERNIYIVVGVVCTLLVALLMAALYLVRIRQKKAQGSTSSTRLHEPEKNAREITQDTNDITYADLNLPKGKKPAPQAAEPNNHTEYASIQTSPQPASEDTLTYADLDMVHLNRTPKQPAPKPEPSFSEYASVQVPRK
T1 sequence (Q08722 whole entry, looked up): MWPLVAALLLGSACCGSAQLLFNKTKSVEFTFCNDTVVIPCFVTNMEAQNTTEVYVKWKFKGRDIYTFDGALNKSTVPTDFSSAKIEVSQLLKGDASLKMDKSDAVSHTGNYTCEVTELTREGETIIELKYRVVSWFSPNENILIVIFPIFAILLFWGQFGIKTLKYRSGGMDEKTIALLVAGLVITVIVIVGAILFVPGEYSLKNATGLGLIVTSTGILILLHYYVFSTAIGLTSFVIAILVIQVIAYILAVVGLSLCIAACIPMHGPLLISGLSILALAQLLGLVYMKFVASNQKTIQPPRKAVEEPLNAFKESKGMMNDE
Chain of Parathyroid hormone/parathyroid hormone-related peptide receptor (Homo sapiens) (Q03431 whole entry, looked up): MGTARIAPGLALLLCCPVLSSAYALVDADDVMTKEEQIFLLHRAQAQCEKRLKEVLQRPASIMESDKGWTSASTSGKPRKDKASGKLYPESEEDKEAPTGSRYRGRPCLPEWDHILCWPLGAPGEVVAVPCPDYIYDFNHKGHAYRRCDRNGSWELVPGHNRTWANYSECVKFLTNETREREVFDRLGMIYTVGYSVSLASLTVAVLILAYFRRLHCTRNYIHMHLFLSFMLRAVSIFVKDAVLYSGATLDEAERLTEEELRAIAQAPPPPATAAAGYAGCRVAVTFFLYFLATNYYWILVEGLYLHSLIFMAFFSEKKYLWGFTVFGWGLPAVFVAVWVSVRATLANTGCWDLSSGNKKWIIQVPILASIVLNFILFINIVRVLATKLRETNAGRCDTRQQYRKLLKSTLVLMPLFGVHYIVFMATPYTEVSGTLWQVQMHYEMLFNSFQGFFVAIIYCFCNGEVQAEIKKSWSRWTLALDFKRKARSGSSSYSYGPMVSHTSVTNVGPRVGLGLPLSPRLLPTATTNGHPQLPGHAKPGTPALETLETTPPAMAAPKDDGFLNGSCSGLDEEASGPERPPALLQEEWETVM
Chain of Atrial natriuretic peptide receptor 1 (Homo sapiens) (P16066 whole entry, looked up): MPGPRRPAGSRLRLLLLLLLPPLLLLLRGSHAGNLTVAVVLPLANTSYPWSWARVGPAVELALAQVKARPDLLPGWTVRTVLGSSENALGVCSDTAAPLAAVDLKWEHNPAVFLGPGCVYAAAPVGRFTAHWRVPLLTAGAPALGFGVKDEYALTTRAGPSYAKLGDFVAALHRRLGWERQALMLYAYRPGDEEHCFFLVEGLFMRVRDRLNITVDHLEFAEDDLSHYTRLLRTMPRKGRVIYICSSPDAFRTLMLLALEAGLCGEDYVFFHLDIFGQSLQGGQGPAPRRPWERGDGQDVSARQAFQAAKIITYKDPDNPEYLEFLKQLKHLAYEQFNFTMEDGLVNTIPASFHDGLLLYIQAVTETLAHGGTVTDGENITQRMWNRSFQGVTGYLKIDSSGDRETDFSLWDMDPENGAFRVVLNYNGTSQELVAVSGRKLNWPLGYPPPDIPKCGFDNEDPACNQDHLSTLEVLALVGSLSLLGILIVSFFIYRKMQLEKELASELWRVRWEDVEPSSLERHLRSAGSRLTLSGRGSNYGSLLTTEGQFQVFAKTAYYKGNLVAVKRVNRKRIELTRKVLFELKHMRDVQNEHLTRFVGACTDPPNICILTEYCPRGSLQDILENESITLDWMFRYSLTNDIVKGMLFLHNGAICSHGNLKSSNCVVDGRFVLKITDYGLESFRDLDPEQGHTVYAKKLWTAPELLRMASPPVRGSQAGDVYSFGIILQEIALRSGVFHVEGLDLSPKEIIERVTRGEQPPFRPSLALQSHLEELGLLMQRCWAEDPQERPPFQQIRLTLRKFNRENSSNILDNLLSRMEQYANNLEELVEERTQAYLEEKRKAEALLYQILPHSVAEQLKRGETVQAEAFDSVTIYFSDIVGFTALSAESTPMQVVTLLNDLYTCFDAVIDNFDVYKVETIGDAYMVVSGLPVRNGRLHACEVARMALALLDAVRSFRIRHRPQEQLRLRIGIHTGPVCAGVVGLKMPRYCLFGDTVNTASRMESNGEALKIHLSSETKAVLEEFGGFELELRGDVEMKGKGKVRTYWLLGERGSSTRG
Chain of Atrial natriuretic peptide receptor 2 (Homo sapiens) (P20594 whole entry, looked up): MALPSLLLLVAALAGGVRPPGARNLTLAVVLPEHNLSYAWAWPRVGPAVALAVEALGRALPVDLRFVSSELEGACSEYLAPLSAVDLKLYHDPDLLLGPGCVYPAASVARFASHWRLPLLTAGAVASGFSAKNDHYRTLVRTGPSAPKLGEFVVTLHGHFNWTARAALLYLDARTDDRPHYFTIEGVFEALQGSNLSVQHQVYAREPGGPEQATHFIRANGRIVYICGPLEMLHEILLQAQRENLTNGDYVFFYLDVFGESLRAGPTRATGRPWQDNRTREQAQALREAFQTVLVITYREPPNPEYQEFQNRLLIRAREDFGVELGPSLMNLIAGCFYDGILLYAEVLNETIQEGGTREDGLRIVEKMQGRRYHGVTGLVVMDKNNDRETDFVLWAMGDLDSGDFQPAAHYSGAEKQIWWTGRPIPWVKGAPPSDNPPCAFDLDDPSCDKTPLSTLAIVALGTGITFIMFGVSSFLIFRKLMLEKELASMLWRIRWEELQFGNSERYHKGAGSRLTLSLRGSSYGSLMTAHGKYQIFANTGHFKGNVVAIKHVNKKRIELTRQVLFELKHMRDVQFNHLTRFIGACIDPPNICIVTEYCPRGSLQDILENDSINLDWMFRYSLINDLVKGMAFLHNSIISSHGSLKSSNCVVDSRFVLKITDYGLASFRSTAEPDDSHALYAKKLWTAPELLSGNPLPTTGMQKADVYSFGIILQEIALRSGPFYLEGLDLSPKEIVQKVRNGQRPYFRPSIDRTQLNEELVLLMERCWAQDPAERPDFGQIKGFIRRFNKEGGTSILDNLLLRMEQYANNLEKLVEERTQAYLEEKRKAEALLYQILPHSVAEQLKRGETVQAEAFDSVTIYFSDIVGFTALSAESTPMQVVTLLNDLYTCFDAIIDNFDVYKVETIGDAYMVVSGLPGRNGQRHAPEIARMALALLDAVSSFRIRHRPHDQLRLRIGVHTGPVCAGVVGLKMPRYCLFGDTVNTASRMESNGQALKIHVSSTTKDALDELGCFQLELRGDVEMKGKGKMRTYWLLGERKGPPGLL

Compound | Potency [1] | outcome [2] | outcome [3] | Potency [4] | Potency [5] | outcome [6] | outcome [7] | outcome [8] | outcome [9] | Potency [10] | Potency [11] | Potency [12] | Potency [13] | Potency [14] | Potency [15] | Potency [16] | Potency [17] | Potency [18] | Potency [19] | Potency [20]
OC(CCN1CCCCC1)(c1ccccc1)C1CC2C=CC1C2 (stereo unspecified) | inactive | inactive | inactive | inactive | inactive | inactive | inactive | inactive | inactive | inactive | inactive | inactive | inactive | inactive | inactive | inactive | inactive | inactive |  | 
CCOc1ccc(Cc2cc([C@@H]3O[C@H](CO)[C@@H](O)[C@H](O)[C@@H]3O)ccc2Cl)cc1 | inactive |  |  |  | inactive |  |  |  |  | inactive |  | 23.5 µM (active) | 20.9 µM (active) |  |  | inactive |  |  | inactive | 
CS(=O)(=O)c1ccc(C(=O)Nc2ccc(Cl)c(-c3ccccn3)c2)c(Cl)c1 | inactive |  |  |  | inactive |  |  |  |  | inactive | inactive |  | 2.64 µM (active) | inactive | inactive | inactive |  | inactive |  | inactive
Fc1ccc(Cl)cc1-c1nc(Nc2ccncc2)c2nccnc2n1 | inactive |  |  |  | inactive |  |  |  |  | inactive | inactive | inactive | inactive |  | inactive | inactive |  | inactive | inactive | inactive
